A selection: hits, their analogues and other compounds. The true share with any hit is near 1.3%.
TSHR antag: Antagonists of the Thyroid Stimulating Hormone Receptor: HTS campaign; 330,000 tested, 0.2% active; AID 504810, 2011; Thyrotropin receptor (Homo sapiens), P16473; activity change, negative = inhibition, % at 11.5 µM; TSHR-expressing cells, TSH-stimulated cAMP HTRF, 2 h; active compounds read low;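 active means activity change below a set negative limit, meaning inhibition stronger than a set level, cut at about -70% in these data; inconclusive means activity change between two set negative limits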
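TSHR-expressing cells were treated with compounds, then stimulated with TSH at EC80 (4nM final) for 2 hours at 37 deg C. Cellular cAMP was measured by HTRF competition between lysate cAMP and cAMP-d2 for a cryptate-labelled anti-cAMP antibody.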
gsp agonist: qHTS for Agonist of gsp, the Etiologic Mutation Responsible for Fibrous Dysplasia/McCune-Albright Syndrome: qHTS | AID 624287, 2012 | gsp mutant cells, cAMP HTRF, 30 min | Potency, µM (doses to about 76.9 µM), usual class: activators | 340,000 tested, 0.13% active; active means well fitted activation curve with a large enough effect; inconclusive means small, poorly fitted or top-dose-only effect, or another doubt; inactive means no such curve, though single readings can be large or run the other way; cell line not stated here;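 further: phosphodiesterase inhibitor Ro 20-1724 added with compounds to block cAMP breakdown; nearly all actives have a fitted effect of over 60% in size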
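Cells in DMEM/10% FBS with G418 were pretreated with compounds in DMSO plus […] (300 uM stock) for 30 min at 37C. cAMP was measured by HTRF (cAMP-d2 plus anti-cAMP antibody-K) after 30 min at room temperature.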
RXFP1 antag: qHTS Assay for Antagonists of the Relaxin Receptor RXFP1. 350,000 tested, 0.59% active. activity change, negative = inhibition, % at 57.5 µM. HEK293-RXFP1, relaxin-stimulated cAMP HTRF, 30 min; active compounds read low. AID 1259400, 2018;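 active means activity change of -60% or lower, but not beyond a set lower limit; inconclusive means change between -60% and -40%, or beyond the set limit; inactive means change above -40%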
RXFP1 ag: qHTS Assay for Agonists of the Relaxin Receptor RXFP1; Potency, µM (series often up to 57.5 µM), most hits filed as activators; HEK293T-RXFP1 cAMP TR-FRET, 30 min; response scale: percent of porcine relaxin response, buffer zero; AID 2676, 2010; 370,000 tested, 0.3% active; Relaxin receptor 1 (Homo sapiens), Q9HBX9; active means well fitted activation curve with a large enough effect; inconclusive means small, poorly fitted or top-dose-only effect; further: nearly all actives have a fitted effect of over 60% in size
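HEK293 cells stably expressing RXFP1, treated 30 min at 37C with compounds plus PDE4 inhibitor Ro 20174; cAMP measured by HTRF TR-FRET. Normalized to buffer and 29 nM porcine relaxin; EC50 by Hill fit.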
pAkt inh: HTS Assay for Inhibitors of Akt Phophorylation: Primary Screen; Neuro2A IGF-stimulated pAkt S473 HTRF, 20 min; active compounds read low; activity change, % for hits at 50 µM; 360,000 tested, 0.32% active; in the data active means activity change below about -80%; inconclusive means mostly about -51% to -80%
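Neuro2A cells (4,500/well, DMEM with 0.5% FBS) were treated with compound at a single 50 µM final concentration, stimulated with 6 nM IGF for 20 min at 37 °C, and lysed. Phospho-Akt Ser473 was read by HTRF as 665/615 ratio ×10^4.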
gsp antag: qHTS for Antagonists of gsp, the Etiologic Mutation Responsible for Fibrous Dysplasia/McCune-Albright Syndrome: qHTS; Potency, µM (titrated, usually from 76.9 µM), usual class: inhibitors; 340,000 tested, 0.4% active; gsp-mutant cells, cAMP HTRF, 30 min; AID 624288, 2012; calls by dose curve; cell line not stated here;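 further: intracellular cAMP measured with PDE inhibitor Ro 20-1724 present during compound exposure; nearly all actives have a fitted effect of over 65% in size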
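Cells in G418 medium, seeded 16-24 h, 37C; buffer exchange to DPBS + 1 mM CaCl2, 0.5 mM MgCl2, 0.05% BSA; cpds in DMSO + […] (300 uM stock), 30 min 37C; HTRF cAMP detection.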
Hits are given with their value; n = inactive; u = inconclusive; x = no result given; ! = not confirmed by another sample; [ ] = remark or other dose.

SMILES	TSHR antag	gsp agonist	RXFP1 antag	RXFP1 ag	pAkt inh	gsp antag
CCN1C(=O)CC2CCCC1C2 (stereo unspecified)	x	n	n	x	n	n
O=C(C1=C(O)C(=O)N(Cc2cccnc2)C1c1ccccn1)c1cccs1 (stereo unspecified)	n	n	n	n	n	n
Cc1cc2c(cc3c(SCc4ccc(Cl)cc4)nnc(C)n32)o1	x	x	n	14µM	x	x
O=C1/C(=C/c2ccc(O)cc2)SC(=S)N1CC1CCCO1 (stereo unspecified)	n	u	-73	n	n	n
CN(C)/C=C1\C(=O)ON=C1c1ccccc1	n	n[15.4 µM]	n	n	n	n
CCOc1ccc(CNC(=O)CSc2c3c(nc4cc(Cl)ccc24)CCCC3)cc1	x	x	n	n	x	x
CCOc1cc(C(=O)OC(C)C(=O)Nc2ncc(Cl)cc2Cl)ccc1OCC(=O)N1CCOCC1 (stereo unspecified)	n	n	n	n	n	50µM
O=[N+]([O-])c1cc(Br)c(O)c(C=Nc2ccc(N3CCOCC3)cc2)c1	-86	n	u	n	n	n
CC(C)OC(=O)c1c(NC(=O)C2c3ccccc3Oc3ccccc32)sc2c1CCCC2	x	x	n	22µM	x	x
COc1ccc(C(C)NC(=O)CN(c2cc(OC)ccc2OC)S(=O)(=O)c2ccccc2)cc1 (stereo unspecified)	x	x	x	n	x	x
CC(C)C(=O)Nc1cccc(C(=O)Nc2ccccc2C(=O)O)c1	n	n	n	n	-114%	u
COc1ccc(NC(=O)CSc2nnnn2C2CCCC2)cc1	n	n	n	n	n	n
O=C1CCCc2c(O)cccc21	x	x	n	x	x	x
Cc1ccc(-c2ccccc2C#N)cc1	x	x	n	x	x	x
CCn1ccc(C(=O)NC2=C(C#N)CCC2)n1	n	n	n	n	-115%	n
O=C(NCC(=O)N(c1cccnc1)C(C(=O)NC1CCCC1)c1cccs1)c1cccs1 (stereo unspecified)	n	n	n	n	n	n
Cc1ccc(S(=O)(=O)Nc2nc3ccccc3nc2Nc2cccc(S(=O)(=O)N3CCCC3)c2)cc1	n	u	n	n	n	32µM
COC(=O)c1sc(N2C(=O)C(O)=C(C(=O)c3ccc(C)o3)C2c2cccs2)nc1C (stereo unspecified)	n	u	n	12.6µM	n	n
CC(C)(C)c1ccc(-c2nc(SCC(=O)Nc3ccccc3F)n3[nH]c(=O)cc3n2)cc1	x	x	-64	n	x	x
Cc1ccc(OCC(=O)N/N=C/C=C/c2ccco2)c(Br)c1	n	n	-76.0	n	n	n
O=C(Cc1cccc2ccccc12)NC(NC(=S)Nc1ccccc1Cl)C(Cl)(Cl)Cl (stereo unspecified)	n	n	-62.8	n	n	n
CCCCSc1nc2sc3c(c2c(=O)n1-c1ccc(C)cc1)CCN(C)C3	-74	n[15.4 µM]	n	n	n	n
S=c1[nH]nc(-c2cccc(Cl)c2)n1Cc1ccccc1	n	n	u	n	n	n
CS(=O)c1nc(-c2ccc(Br)cc2)cc(-c2ccccc2)c1C#N (stereo unspecified)	-73	n	n	n	n	n
CCCN1CCN(C(=O)c2ccccc2-c2nc3ccccc3s2)CC1	n	n[15.4 µM]	n	n	n	11µM
SMILES	TSHR antag	gsp agonist	RXFP1 antag	RXFP1 ag	pAkt inh	gsp antag
CCOc1ccc(-n2c(SCC(=O)N3CCOCC3)nc3c([nH]c4ccccc43)c2=O)cc1	x	x	x	n	x	x
C(=N\Nc1nc(N2CCOCC2)nc(N2CCOCC2)n1)/c1cccnc1	n	n	n	n	-82%	n
Cc1c(C)c2ccc(OCC(=O)c3ccccc3)cc2oc1=O	n	u	n	n	n	35.5µM
CCCCN(CC)CCNC(=O)c1cc2c(-c3ccc(Cl)cc3)nn(C)c2s1	n	u	-104!	n	n	n
CC1CCN(c2nc(-c3ccccc3O)nc3ccccc23)CC1	n	n	n	n	x	n
COc1ccc(NC2CCN(C3CC(=O)N(c4ccc(F)c(Cl)c4)C3=O)CC2)cc1 (stereo unspecified)	n	n	n	n	n	n
COc1ccc(N(C)S(=O)(=O)c2cccc(C(=O)Nc3ccc(-n4cnnn4)cc3)c2)cc1	n	n	n	n	n	28µM

Bioassay records: PubChem BioAssay, National Center for Advancing Translational Sciences (NCATS)
